# Screens as filed in PubChem.
# This is a sample that favours compounds with a hit; in the whole collection about 3.6% have one here.
# Sfp PPTase inh: blocks B. subtilis Sfp PPTase activity; Q9F4F7; Biochemical Sfp PPTase activity, qHTS; Potency, µM, for the others: largest response in the series, negative = inhibition, most hits filed as inhibitors; 310,000 tested, 3.5% active; AID 1490;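 note: the enzyme is Sfp with the accession as filed and its product quenches rhodamine fluorescence; 0% = enzyme reaction without inhibitor and -100% = no enzyme wells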
#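 Sfp 15 nM + cpd, 15 min RT; start w/ rhodamine-CoA 5 uM, BHQ-2-YbbR 12.5 uM (final); 50 mM Hepes pH 7.6, 10 mM MgCl2, 0.01% NP-40, 0.01% BSA; read 525/598 nm at 0 and 30 min.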
# GCN5L2 inh: GCN5L2 (KAT2A) acetyltransferase inhibition. Potency, µM (series often up to 58.9 µM), inactives show at the highest dose activity change, negative = inhibition, hits mostly inhibitors. 390,000 tested, 0.21% active. AID 504327. GCN5L2 HAT assay, ThioGlo1 CoA-SH fluorescence; note: % is set by controls: 0 for no effect and ±100 for the full control effect
#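 qHTS, 1536-well. 20nM enzyme, pH 7.5 HEPES/EDTA/Tween-20 buffer; 15 min compound preinc., RT. Start: 75uM H3(1-25), 70uM AcCoA, 50uM ThioGlo1. Read Ex340/Em540 at t=0 (autofluorescence flag) and t=20 min.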
# IMPase Li inh: membrane-permeable IMPase blocker, potentiated with lithium; CHO-M1 cells, IP1 TR-FRET (IP-One), carbachol + lithium; Potency, µM (titrated, usually from 59.4 µM), without a hit: top-dose activity, negative = IMPase inhibition, hits mostly inhibitors; 210,000 tested, 0.35% active; AID 1457;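 note: IP1 builds up when IMPase is blocked and the TR-FRET signal falls; plate controls were basal vehicle for no effect and high inhibitor control for full effect; nearly all actives have a fitted effect of over 50% in size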
#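 Steps: plate 2000 CHO-M1 cells per well and culture 16–30 h; add compound and lithium; incubate 30 min, 37C; add d2-IP1 tracer and Eu cryptate anti-IP1 antibody in lysis buffer; read after 10 min at room temperature.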
# KDM4E inh: JMJD2E (human) inhibition; AID 2147; B2RXH2; Potency, µM (titrated, usually from 57.1 µM), for the others: at the top dose activity change, negative = inhibition, hits mostly inhibitors; JMJD2E catalytic domain, FDH-coupled NADH fluorescence (FDH is formaldehyde dehydrogenase); 230,000 tested, 1.6% active; active = well fitted inhibition curve with a large enough effect, not every such curve was filed as active; inconclusive = small, poorly fitted or top-dose-only effect, or another doubt; inactive = no such curve, though single readings can be large or run the other way;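 note: 0% = wells with enzyme and -100% = buffer wells without enzyme; nearly all actives have a fitted effect of over 50% in size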
# Target sequence (B2RXH2 1-337 limits assumed): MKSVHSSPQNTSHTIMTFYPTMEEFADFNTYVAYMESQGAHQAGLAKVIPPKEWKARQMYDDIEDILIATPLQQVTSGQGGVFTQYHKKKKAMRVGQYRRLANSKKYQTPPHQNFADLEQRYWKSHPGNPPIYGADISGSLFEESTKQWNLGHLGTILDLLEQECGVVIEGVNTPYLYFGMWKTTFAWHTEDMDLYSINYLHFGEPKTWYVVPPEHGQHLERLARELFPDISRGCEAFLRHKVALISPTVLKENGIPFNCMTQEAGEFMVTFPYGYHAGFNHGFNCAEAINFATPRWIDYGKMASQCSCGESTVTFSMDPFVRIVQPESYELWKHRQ
# Epigenetic reg: regulators of epigenetic silencing causing reporter derepression in mouse cells; AID 1865; Potency, µM (titrated, usually from 53.9 µM), for the others: at the top dose GFP activation, actives largely listed as activators; 280,000 tested, 0.2% active; murine LDR cells, GFP reporter derepression, 30 h; note: % of control where 0% means no effect; nearly all actives have a fitted effect of over 60% in size
#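 GFP-positive cell count by laser-scanning cytometry (objects 20–120 um) after 30 h, 37 C compound exposure of murine LDR cells; reporter is CMV-GFP integrated at a silenced locus, inducible by HDAC or DNMT inhibitors.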
# NPSR antag: blocks cAMP signaling of the human neuropeptide S receptor | CHO-NPSR cells, cAMP TR-FRET, antagonist mode | AID 1461 | Q6W5P4 | Potency, µM (titrated, usually from 38.3 µM), for the others: top-dose activity change, negative = inhibition, most hits filed as inhibitors | 220,000 tested, 1% active; note: % is set by controls: 0 for no effect and ±100 for the full control effect; nearly all actives have a fitted effect of over 50% in size
# Target sequence (Q6W5P4 whole entry, looked up): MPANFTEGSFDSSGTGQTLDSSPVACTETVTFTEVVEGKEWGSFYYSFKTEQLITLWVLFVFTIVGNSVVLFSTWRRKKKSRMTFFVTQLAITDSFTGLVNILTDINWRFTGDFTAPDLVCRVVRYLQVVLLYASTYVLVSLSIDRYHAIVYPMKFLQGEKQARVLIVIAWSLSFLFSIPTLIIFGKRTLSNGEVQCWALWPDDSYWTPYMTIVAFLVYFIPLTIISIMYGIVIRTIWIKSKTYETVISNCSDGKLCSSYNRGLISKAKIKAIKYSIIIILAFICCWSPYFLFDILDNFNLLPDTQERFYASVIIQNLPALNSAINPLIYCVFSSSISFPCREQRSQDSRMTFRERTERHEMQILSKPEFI
# * marks the source's active call; other numbers are inactive results; ? = inconclusive; · = not tested or not shown; ! = not confirmed by another sample; [ ] = remark or other dose. Unless noted, calls come from the whole dose curve; as a rule, active = well fitted curve in the direction sought with a large enough effect; inconclusive = small, poorly fitted or top-dose-only effect, or another doubt; inactive = no such curve, though single readings can be large; an effect the other way counts as inactive or inconclusive. Potency is the fitted concentration of half-maximal effect.
SMILES,Sfp PPTase inh,GCN5L2 inh,IMPase Li inh,KDM4E inh,Epigenetic reg,NPSR antag
CC(O)/C=C/c1cccc[n+]1C (stereo unspecified),-21%,4%,-11%[38.3 µM],7.9µM*,-1%,11%[46.1 µM]
O=C(O)C1(C(=O)O)CCC1.[NH2-].[NH2-].[Pt+2],6.3µM*,20µM*,·,·,·,·
COC(=O)c1cc(O)c(O)c(O)c1,?,-2%,12%,16µM*,1%,10%
Cn1cccc1C(=O)C(=O)Nc1ccc(Cl)cc1,5%,-11%,-1%[38.3 µM],-3%,0%,-3%[46.1 µM]
CCn1c(/C=C/N(C)c2ccccc2)[n+](CC)c2ccc(Cl)cc21,-2%,-21%,32%[38.3 µM],-23%,7%,-7%[46.1 µM]
CC(C)=CCn1cnc2c1C(NOCc1ccccc1)=NCN2,-25%,·,25%,-2%,-1%,·
Cc1ccc(S(=O)(=O)N[C@H]2COC(=O)C/C=C\[C@@H](C)COC(=O)C/C=C\[C@@H]2C)cc1,2%,·,·,·,2%[10.1 µM],·
CC1=CCC(C(C)(C)O)CC1 (stereo unspecified),?,-13%,·,·,·,·
Cc1occc1-c1nnc(SCC(=O)c2c[nH]c3ccccc23)n1C,50µM*,-7%,-1%[38.3 µM],2%,-3%,-30%[46.1 µM]
NC(CSSCC(N)C(=O)O)C(=O)O (stereo unspecified),7%,-10%,·,·,·,·
COc1ccc(NC(=O)c2sc(=S)[nH]c2N)cc1,56µM*,?,47%[38.3 µM],-21%,-1%,-22%[46.1 µM]
CCCCNC(=O)c1cnn2c(C)c(Cc3c(F)cccc3Cl)c(C)nc12,·,2%,·,·,-2%,·
CCOC(=O)C1=C(C)N=c2s/c(=C\c3cccc(OCC(=O)O)c3)c(=O)n2C1c1ccccc1 (stereo unspecified),-21%,-18%,·,·,·,·
C=C(C)CSc1cc(C)c(C#N)c2nc3ccccc3n12,32µM*,?,-26%,-2%,-1%,1%
CCN(CC)CCCN(c1ccccc1)C1Cc2ccccc2C1,-6%,1%,·,·,·,·
Oc1ccc(C(O)CNCCCCCCNCC(O)c2ccc(O)c(O)c2)cc1O (stereo unspecified),?,-26%,·,·,·,·
CN1C(=O)CC(c2ccco2)Sc2ccccc21 (stereo unspecified),13%,-1%,-21%[38.3 µM],1%,-2%,1%[46.1 µM]
COc1ccc(S(=O)(=O)/N=C2/C=CC(=O)C(C)=C2C)cc1,79µM*,-4%,-11%[38.3 µM],-12%,-1%,2%[46.1 µM]
Cc1[nH]c2ccc(F)cc2c1CCN(Cc1cccnc1)C(=S)Nc1ccc(F)cc1,-9%,-2%,15%,-9%,-3%,10µM*
Cc1cc(C)c(C(=O)N2CCCC(CNS(=O)(=O)c3cccs3)C2)o1 (stereo unspecified),5%,?,·,·,·,·
Cc1cc(=O)n(Cc2cccc(Cl)c2)c2c1c(C)nn2-c1ccccc1,·,-2%,·,·,1%,·
O=C(CSc1ccc2ccccc2c1)NCCc1ccc(O)c(O)c1,25µM*,-4%,8%,?,7%,-23%
COc1ccccc1C(=O)NC(=S)Nc1ccc(N2CCOCC2)c(Cl)c1,32µM*,-8%,-3%,-2%,10%,-49%
C=CCOC(=O)C(=O)/C=C/c1csc2ccccc12,40µM*,-1%,11%,-28%,6%,8%
O=C(Nc1ccc(F)cc1)N1CCN(C/C=C/c2ccccc2)CC1,10%,-6%,10%[38.3 µM],1%,9%,2%[46.1 µM]
SMILES,Sfp PPTase inh,GCN5L2 inh,IMPase Li inh,KDM4E inh,Epigenetic reg,NPSR antag
Cc1ccnc(NS(=O)(=O)c2ccc(N=[N+]=[N-])cc2)n1,·,·,-3%,·,·,·
Cc1cc(=O)[nH]c(N/N=C/c2ccc(C)o2)n1,?,-4%,-1%,?,1%,-3%
CCN1CCN(CC(=O)Nc2ccc(Cl)c(S(=O)(=O)N(C)C)c2)CC1,40µM*,18%,15%,-4%,-1%,25%
CC(=O)OCOC(=O)CNc1ccccc1OCCOc1ccccc1NCC(=O)OCOC(C)=O,-15%,-7%,·,·,·,·
CCn1c(C)nc2cc(C(=O)N/N=C/c3cccc(OC)c3O)ccc21,22%,-10%,3%,0%,0%,-5%
CC(=O)N1[C@H](Cc2ccccc2)C=C[C@]1(C)C(=O)O,25%,·,-7%,0%,-1%,·
COc1ccc(CNC(=O)/C=C/c2ccc(OCCCF)cc2)cc1,-6%,0%,0%[38.3 µM],2%,-2%,-15%[46.1 µM]
CC(=O)Nc1nc(-c2ccc3c(c2)CC(C)N3C(=O)C2CC2)c(C)s1 (stereo unspecified),50µM*,-4%,·,·,·,·
CC(=O)NC(c1cccs1)c1cc([N+](=O)[O-])c2cccnc2c1O (stereo unspecified),1µM*,-4%,2%,8.9µM*,-3%,-13%
C/C=C/C1=CC2=CC(=O)C(C)(OC(=O)c3c(C)cc(O)cc3O)C(=O)C2=CO1 (stereo unspecified),-9%,·,-3%,4%,-1%,·
Clc1ccc(-c2nnnn2-c2ccc(Cl)cc2)cc1,16%,-2%,·,-2%,0%,-12%
Cc1ccc(C(c2nnnn2C2CCCCC2)N2CCN3CCCC3C2)cc1 (stereo unspecified),-2%,0.89µM*,6%[38.3 µM],?,3%,-18%[46.1 µM]
CCN(CC)c1ccc2cc(-c3nc4sc5c(c4c(=O)[nH]3)CCC(C(C)(C)C)C5)c(=O)oc2c1 (stereo unspecified),·,1%,·,·,1%,·
CC(OCc1ccccc1)C(NC(=O)OC(C)(C)C)C(=O)NC1COC2CC(n3cc(F)c(=O)[nH]c3=O)OC12 (stereo unspecified),3%,·,·,·,·,·
Cc1cc(=O)[nH]c(NN=C(CC(C)C)CC(C)C)n1,56µM*,1%,-3%,?,0%,-2%[46.1 µM]
CCCCCCn1c(SCC(=O)OC)nc2c1c(=O)[nH]c(=O)n2C,16µM*,-17%,24%[38.3 µM],2%,0%,-12%[46.1 µM]
CC1(C)Cc2c(oc3ncn4ncnc4c23)CO1,17%,3%,7%[38.3 µM],2%,0%,2%[46.1 µM]
CC(=O)c1cc2c(O)c(O)ccc2o1,56µM*,1%,·,?,1%,-21%[46.1 µM]
CCOC(=O)Cn1nnnc1CN(Cc1ccc(OC)cc1)Cc1cc2cc(CC)ccc2[nH]c1=O,18µM*,-10%,-1%[38.3 µM],?,3%,?
N#Cc1nc(-c2ccco2)oc1NCCN1CCOCC1,8%,-1%,-9%[38.3 µM],?,-1%,-5%[46.1 µM]
CCOC(=O)c1c(N)sn(-c2ccccc2C)c1=S,18µM*,-26%,-1%[38.3 µM],-18%,2%,-3%[46.1 µM]
COc1ccc(CC(=S)N2CCOCC2)cc1,16µM*,3%,19%[38.3 µM],-5%,-1%,-9%[46.1 µM]
